Experiment in all cases: glycan array binding signal (z-score within array); higher = stronger binding
Holding throughout (conditions): glycan notation: IUPAC condensed, linker removed

Test [1] concerns the target Gal3S(b1-3)[Fuc(a1-4)]GlcNAc. Put shortly:
(§1)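 Glycan array data were curated from 3228 arrays in the Consortium for Functional Glycomics database and kept only where the protein sequence was available. Glycan names were converted to IUPAC-condensed notation, and columns mapping to the same glycan were averaged. The binding signal is a within-array Z-score, averaged across arrays of the same protein sequence at different concentrations or buffers and across linkers. Negative Z-scores can be read as non-binding.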

Test [2] addresses GalNAc(b1-4)GlcNAc(b1-3)GalNAc(b1-4)GlcNAc. The method in brief: as §1
The target in test [3] is Glc(a1-4)Glc(a1-4)Glc(a1-4)Glc. Put shortly: as §1
The target of test [4] is GlcA(b1-6)Gal. The method in brief:
as §1

Test [5] has as its target GlcNAc(a1-4)Gal(b1-4)GlcNAc(b1-3)Gal(b1-4)Glc. The method in brief: as §1
In test [6] the target is GlcNAc(a1-4)Gal(b1-4)GlcNAc(b1-3)Gal(b1-4)[Fuc(a1-3)]GlcNAc(b1-3)Gal(b1-4)[Fuc(a1-3)]GlcNAc. The method in brief:
as §1

Test [7] concerns the target GlcNAc(b1-2)[GlcNAc(b1-6)]Man(a1-6)[GlcNAc(b1-2)Man(a1-3)]Man(b1-4)GlcNAc(b1-4)[Fuc(a1-6)]GlcNAc. Put shortly: as §1
Test [8] deals with GlcNAc(b1-3)Gal(b1-4)GlcNAc(b1-3)Gal(b1-4)GlcNAc(b1-2)[GlcNAc(b1-3)Gal(b1-4)GlcNAc(b1-3)Gal(b1-4)GlcNAc(b1-6)]Man(a1-6)[GlcNAc(b1-3)Gal(b1-4)GlcNAc(b1-3)Gal(b1-4)GlcNAc(b1-2)Man(a1-3)]Man(b1-4)GlcNAc(b1-4)[Fuc(a1-6)]GlcNAc. Put shortly: as §1
Test [9] deals with GlcNAc(b1-3)Gal(b1-4)GlcNAc(b1-6)[GlcNAc(b1-3)Gal(b1-3)]GalNAc. Put shortly:
as §1

Test [10] has as its target GlcNAc(b1-6)GalNAc. Put shortly:
as §1

Test [11] addresses Kdn(a2-3)Gal(b1-4)GlcNAc. The method in brief:
as §1

The target in test [12] is Neu5Ac(a2-3)Gal(b1-3)GalNAc(b1-4)[Neu5Ac(a2-8)Neu5Ac(a2-3)]Gal(b1-4)Glc. Put shortly: as §1
Test [13] addresses Neu5Ac(a2-3)Gal(b1-3)[GlcNAc(b1-6)]GalNAc. Put shortly: as §1
The target of test [14] is Neu5Ac(a2-3)Gal(b1-4)GlcNAc(b1-2)[Neu5Ac(a2-3)Gal(b1-4)GlcNAc(b1-4)]Man(a1-3)[GlcNAc(b1-4)][Neu5Ac(a2-3)Gal(b1-4)GlcNAc(b1-4)Man(a1-6)]Man(b1-4)GlcNAc(b1-4)GlcNAc. The method in brief: as §1
Test [15] addresses Neu5Ac(a2-3)Gal(b1-4)GlcNAc(b1-3)Gal(b1-4)GlcNAc(b1-3)Gal(b1-4)GlcNAc(b1-2)Man(a1-3)[Neu5Ac(a2-3)Gal(b1-4)GlcNAc(b1-3)Gal(b1-4)GlcNAc(b1-3)Gal(b1-4)GlcNAc(b1-2)Man(a1-6)]GalNAc. The method in brief: as §1
Test [16] has as its target Neu5Ac(a2-3)Gal(b1-4)GlcNAc(b1-6)GalNAc. The method in brief: as §1
The target in test [17] is Neu5Ac(a2-3)Gal(b1-4)[Fuc(a1-3)]GlcNAc. Put shortly:
as §1

Test [18] addresses Neu5Ac(a2-3)Gal6S(b1-4)GlcNAc. The method in brief:
as §1

The target of test [19] is Neu5Ac(a2-3)[GalNAc(b1-4)]Gal(b1-4)Glc. The method in brief:
as §1

For test [20], the target named is Neu5Ac(a2-6)Gal(b1-4)GlcNAc(b1-2)Man(a1-3)[Man(a1-6)]Man(b1-4)GlcNAc(b1-4)GlcNAc. The method in brief:
as §1

The target of test [21] is Neu5Ac(a2-6)Gal(b1-4)GlcNAc(b1-2)Man(a1-3)[Neu5Ac(a2-3)Gal(b1-4)GlcNAc(b1-2)Man(a1-6)]Man(b1-4)GlcNAc(b1-4)GlcNAc. Put shortly: as §1
The target in test [22] is Neu5Ac(a2-6)Gal(b1-4)GlcNAc(b1-3)Gal(b1-4)GlcNAc(b1-3)Gal(b1-4)GlcNAc. Put shortly: as §1
The target of test [23] is Neu5Gc(a2-3)Gal(b1-4)GlcNAc. Put shortly:
as §1

Many of the other results were omitted from the sample, so the strongest signals are more common in it than they were.

B1: GS14009A-pdi-495-27-495 (Parabacteroides distasonis) (protein)
chain: FEEVNTDPDSPTDVPTTNLLAYSLYYTSYRLYDRWFAMDEPMTFCGYASKMTYIDESRYNFRTGVQDTNWEYLYRILNNLKDIEKRATFNETPNMLNVSKVMQVHLMQVATDRWRDVPYTDAAKMTDGILQPKYDKQEDIYPGLLATLKEAADGFADGGSDDLGEGDLLFGGDIEKWQRYCNSMRLRLAMRISEVSPALAKETVEEVMGNPTKYPIMESNDDNAFFWWIGTDPNYYEPMADGYRTRKTEYCAADVIVDHMNTREDPRRSSYFQPTKESVEAGEPKYVGYTIGAKANAVASKYSIWGARFFTDLAGFSPYMRVAEPWFCVAEASMLGWNTGISAEDAYNKAVTYSMEENSVSAEDIADYLANAGKFTNDKKQIYYEEWVAMFKQGMEGWSLYRRTGVPDNLYPAPGRPANYSNHNVPPFRSPYPDKERNLNNANCAPFDAEVVDNLWGKQMWWDTRTGVH
As for B1, the “glycan array binding signal (z-score)” value in test [1] was 0.01; in test [2] it was -0.71; in test [3], -0.358; in test [4] it was 0.626; in test [5], -0.147; in test [6], 1.93. Also, the “glycan array binding signal (z-score)” value in test [7] was -0.199; in test [8], 2.44; in [9], 0.415; in test [10], 0.174; in [11], -0.615; in test [12] it was -0.25. Further, the “glycan array binding signal (z-score)” value in [13] is -0.177; in test [14], 0.12; in test [15], 1.45; in [16], -0.512; in [17], -0.201; in [18] it was -0.508. Besides, the “glycan array binding signal (z-score)” value was -0.129 in [19]; -0.647 in test [20]; -0.631 in test [21]; -0.311 in [22]; -0.276 in test [23].
